Results on 40 compounds are retold here after PubChem BioAssay (EPA / NIEHS).

Molecules are shown by their SMILES. The source made the active and inactive calls. How the source made its calls: active means hit-call score of the fitted dose curve at least 0.9, where 1 is the maximum; inactive means score below 0.9.

This test can be described thus: ATG_AP_1_CIS: Attagene CIS-FACTORIAL HepG2 Assay for human Activator Protein 1 (AP-1) (AID 2282931). Particulars: HepG2 Attagene cis-factorial AP-1 reporter mRNA; actives raise or lower the signal. The protocol:
ATG_CIS is a cell-based, multiplexed-readout assay that uses HepG2, a human liver cell line, with measurements taken at 24 hours after chemical dosing in a 24-well plate.ATG_AP_1_CIS is one of 52 assay component(s) measured or calculated from the ATG_CIS assay. It is designed to make measurements of mRNA induction, a form of inducible reporter, as detected with fluorescence intensity signals by Reverse transcription polymerase chain reaction (RT-PCR) and Capillary electrophoresis technology.Data from the assay component ATG_AP_1_CIS was analyzed into 1 assay endpoint. This assay endpoint, ATG_AP_1_CIS, was analyzed with bidirectional fitting relative to DMSO as the negative control and baseline of activity. Using a type of inducible reporter, measures of mRNA for gain or loss-of-signal activity can be used to understand the reporter gene at the transcription factor-level as they relate to the gene FOS and JUN. Furthermore, this assay endpoint can be referred to as a primary readout, because this assay has produced multiple assay endpoints where this one serves a reporter gene function. To generalize the intended target to other relatable targets, this assay endpoint is annotated to the dna binding intended target family, where the subfamily is basic leucine zipper.
Human liver HepG2 cells are transiently transfected with multiple reporter transcription units (MRTUs) in 6-well plates using FuGene 6 reagent (Roche; 3 ml FuGene/1 mg DNA). The MRTU constructs are regulated by a cis-regulating element (promoter). […] A major difference between the CIS and TRANS system is that in CIS activities of endogenous TFs are measured, whereas the TRANS assay evaluates changes in activities of exogenous, chimeric NR-Gal4 proteins. […] At the end of 24 hour incubation, total RNA was isolated using TriZol reagent (Invitrogen). The isolated RNA is then reverse-transcribed using oligo(dT) primer and Mo-MLV reverse transcriptase (Invitrogen) with DNAse I (Ambion) treatment for 30 min. The one-tenth of the produced cDNA was amplified by PCR using Taq DNA polymerase (Invitrogen) and two reporter sequence-specific primers. The PCR products were fluorescently labeled by primer extension with 6-arboxyfluorescein (6-FAM) 5'-labeled reporter sequence-specific primer (2 min at 95 C, 20 s at 68 C and 10 min at 72 C) and these products were digested with 5U of HpaI (New England Biolabs) for 2h at 37 C. The fragments were purified using Qiaquick PCR columns (Qiagen), analyzed on an ABI 3130xL genetic analyzer (Applied Biosystems) with peak positions identified by using a set of X-rhodamine (ROX)-labeled MapMarker1000 molecular weight standards (BioVentures). The raw capillary electrophoresis data was processed using Attagraph software (Attagene).
For the compound `CC(C)CC(C)CC(O)CC(C)C` (stereo not given), the call was inactive.
For `COc1ccc(COC(C)=O)cc1`, the call was inactive.
As usually defined, the AC50 is the midpoint of the concentration-response curve, whichever way the signal moves. On to `CC(CN=Cc1ccccc1O)N=Cc1ccccc1O` (stereo not given), for which the AC50 is 100 µM (active).
For the compound `C=C1C[C@]23C[C@@]1(O)CC[C@H]2[C@@]12C=C[C@H](O)[C@@](C)(C(=O)O1)[C@H]2[C@@H]3C(=O)O`, the compound was called inactive.
With `CCCCCCC(C)(C)S`, the compound was classed as inactive.
Take `CN1CCOCC1`: the compound was called inactive.
On the same count and under the same terms, the value for `NC1CCCCC1N` (stereo not given) was “inactive”; that for `Cc1ncc[nH]1` was “inactive”.
On the same count and under the same terms, as for `COc1cc(C(C)C)ccc1C`, the entry is “inactive”.
On the same count and under the same terms, the value for `C1CCCCC1` was “inactive”.
`CCCCOCC`: the call was inactive.
The same measure, in the same setting: as for `COc1ccc(OC)c(N=Nc2c(O)ccc3ccccc23)c1`, the entry is “inactive”.
Same read-out and setting: as for `CCCCCCC(CO)CCCC` (stereo not given), the entry is “inactive”.
Same read-out and setting: as for `CCOCCOCCOCC`, the entry is “inactive”.
Take `C=C(C)[C@@H]1CC=C(C)C(=O)C1`: the call was inactive.
Same read-out and setting: the value for `Cc1cc(CCC(=O)OCCOCCOCCOC(=O)CCc2cc(C)c(O)c(C(C)(C)C)c2)cc(C(C)(C)C)c1O` was “inactive”.
On the same count and under the same terms, the value for `CCCC(=O)c1ccccc1` was “inactive”; that for `C[Si]1(C)O[Si](C)(C)O[Si](C)(C)O1` was “inactive”; that for `C=C(C)C1CC=C(C)C(=O)C1` (stereo not given) was “inactive”.
Take `CC1CCC(C(C)C)C(O)C1` (stereo not given): the compound was classed as inactive.
Still for that read-out and setting: the value for `O=C1NC2NC(=O)NC2N1` (stereo not given) was “inactive”.
With `Clc1cc(Cl)c(-c2c(Cl)c(Cl)cc(Cl)c2Cl)cc1Cl`, the AC50 was 35 µM (active).
On to `CCCCCCCCCC(=O)OC`, for which the compound was classed as inactive.
The same measure, in the same setting: the value for `CC(C=O)Cc1ccc(C(C)(C)C)cc1` (stereo not given) was “inactive”; that for `Cc1ccc2c(c1)C(=O)OC2=O` was “inactive”.
The same measure, in the same setting: as for `CC(C)(C)C1=CC(=O)C(C(C)(C)C)=CC1=O`, the entry is “inactive”.
Same read-out and setting: as for `C=Cc1ccncc1`, the entry is “inactive”.
As for `COC(C)(C)CCCC(C)CC=O` (stereo not given), the result was inactive.
Take `CCCCCCC(C)Nc1ccc(Nc2ccccc2)cc1` (stereo not given): the AC50 was 28.9 µM (active).
As to `O=[N+]([O-])c1cccc(Cl)c1`, the compound was called inactive.
With `CCCCCCCCCCCC(=O)OCC(O)CO` (stereo not given), the AC50 is 158 µM (active).
In the case of `CCCCCCCCN1CCCC1=O`, the compound was called inactive.
Still for that read-out and setting: the value for `CCN(CC)C(=O)N(CC)CC` was “inactive”.
Consider `CC1(C)CCC[C@]2(C)[C@H]3CCO[C@]3(C)CC[C@@H]12`, for which the AC50 is 151 µM (active).
For `CCCSc1ccc2nc(NC(=O)OC)[nH]c2c1`, the compound was called inactive.
On the same count and under the same terms, the value for `CCCCC1(COC(=O)CCC(=O)O)C(=O)N(c2ccccc2)N(c2ccccc2)C1=O` was “inactive”; that for `C[C@@H]1CCN(C(=O)[C@H](CCCN=C(N)N)NS(=O)(=O)c2cccc3c2NC[C@H](C)C3)[C@@H](C(=O)O)C1` was “inactive”.
On the same count and under the same terms, as for `CCCOCCO`, the entry is “inactive”; as for `CN1C(=O)c2ccccc2C1=O`, “inactive”; as for `CCCCCCOC(=O)CCC`, “inactive”.
